High-throughput results deposited in PubChem BioAssay by National Center for Advancing Translational Sciences (NCATS).
MCF10A rerep: A quantitative high throughput screen for small molecules that induce DNA re-replication in MCF 10a normal breast cells. MCF 10A DNA re-replication, Hoechst nuclear intensity, 48 h. actives 2.9% (n = 350,000). Potency, µM (series often up to 46.1 µM), for inactives: top-dose activity, positive = re-replication, actives largely listed as activators; also: % of control where 0% means no effect; nearly all actives have a fitted effect of over 50% in size
KB-3-1 cytotox: qHTS assay for MDR1-selective chemotherapeutics: Primary screen using the parental adenocarcinoma cell KB-3-1; KB-3-1 viability, CellTiter-Glo ATP luminescence, 72 h; Potency, µM (titrated, usually from 46.1 µM), actives largely listed as cytotoxic; actives 1.4% (n = 400,000); AID 1347075, 2019; also: % is scaled to controls: 0 for no effect and ±100 for the full control effect; nearly all actives have a fitted effect of over 60% in size
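Screening of KB-3-1 cells (DMEM, 10% FBS, phenol-red free) ran from lowest to highest compound concentration; after 72 h at 37 °C viability was read luminescently and curves fitted.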
Gal4-VP16 FLuc: VP16 counterscreen qHTS for inhibitors of ROR gamma transcriptional activity; Drosophila S2 Gal4-VP16 UAS-luciferase, luminescence, 20 h; actives 3.5% (n = 310,000); AID 2546, 2010; Potency, µM (titrated, usually from 53.6 µM), inactives show at the highest dose activity, negative = inhibition, usual class: inhibitors;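 also: Gal4-VP16 expression switched on by copper sulfate through the metallothionein promoter; % is scaled to controls: 0 for no effect and ±100 for the full control effect; nearly all actives have a fitted effect of over 50% in size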
KB-V1 cytotox: qHTS assay for MDR1-selective chemotherapeutics: Primary screen using the drug-selected MDR subline cells KB-V1 | KB-V1 MDR cells viability, CellTiter-Glo, 72 h | Potency, µM (highest dose often 46.1 µM), usual class: cytotoxic | actives 3.4% (n = 400,000); also: % is scaled to controls: 0 for no effect and ±100 for the full control effect; nearly all actives have a fitted effect of over 60% in size
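Drug-selected KB-V1 cells, grown in DMEM lacking phenol red with 10% FBS, receive compound titrations; after three days at 37 degrees C, surviving cell ATP is quantified by CellTiter-Glo luminescence and responses normalized and curve-fitted.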
RORgamma inh: qHTS for inhibitors of ROR gamma transcriptional activity; Nuclear receptor ROR-gamma (Mus musculus), P51450; Drosophila S2 Gal4-RORgamma UAS-luciferase reporter, 20 h; Potency, µM (titrated, usually from 53.6 µM), for inactives: at the highest dose activity change, negative = inhibition, actives largely listed as inhibitors; actives 5.4% (n = 310,000); AID 2551, 2010; also: % is scaled to controls: 0 for no effect and ±100 for the full control effect; nearly all actives have a fitted effect of over 60% in size
Target sequence (P51450 whole entry, looked up, the tested form may be a part): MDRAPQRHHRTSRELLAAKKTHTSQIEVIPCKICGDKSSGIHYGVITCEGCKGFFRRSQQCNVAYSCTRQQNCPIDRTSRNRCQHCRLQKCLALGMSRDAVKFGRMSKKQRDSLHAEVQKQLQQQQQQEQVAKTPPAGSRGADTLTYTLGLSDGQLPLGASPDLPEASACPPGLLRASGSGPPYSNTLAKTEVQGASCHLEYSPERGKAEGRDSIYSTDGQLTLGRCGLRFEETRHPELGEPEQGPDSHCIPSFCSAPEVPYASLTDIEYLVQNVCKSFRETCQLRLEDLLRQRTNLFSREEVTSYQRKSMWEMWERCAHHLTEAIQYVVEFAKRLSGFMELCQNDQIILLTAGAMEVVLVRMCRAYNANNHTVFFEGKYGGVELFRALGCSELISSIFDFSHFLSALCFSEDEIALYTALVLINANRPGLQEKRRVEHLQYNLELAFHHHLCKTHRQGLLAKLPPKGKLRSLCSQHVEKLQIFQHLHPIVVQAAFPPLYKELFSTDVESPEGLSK
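Drosophila S2 cells stably expressing Gal4-DBD/mouse RORγ fusion under metallothionein promoter plus UAS-luciferase; compound 1 h, then 700 uM CuSO4 induction for 20 h at ambient temperature; inhibition read as reduced luminescence.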
SW480 rerep: A quantitative high throughput screen for small molecules that induce DNA re-replication in SW480 colon adenocarcinoma cells; SW480 DNA re-replication, Hoechst DNA content imaging, 48 h; Potency, µM (doses to about 46.1 µM), for inactives: at the top dose re-replication activation, hits mostly activators; actives 1.8% (n = 340,000); AID 624297, 2012; also: % of control where 0% means no effect; nearly all actives have a fitted effect of over 55% in size
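Per well, 250 cells were exposed to pinned compound for 48 hr. Nuclear DNA was visualised with Hoechst (40 min, 37 C) and total object intensity recorded by fluorescence scanning.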
Starred values were filed as active, the others as inactive; i = inactive; ? = inconclusive; . = no result given; [ ] = dose if it differs, or a comment. The list is not random: actives were taken first. Their share in the collection is about 10%. Calls follow the shape of the dose curve; as a rule, active = well fitted curve in the direction sought with a large enough effect; inconclusive = small, poorly fitted or top-dose-only effect, or another doubt; inactive = no such curve, though single readings can be large; an effect the other way counts as inactive or inconclusive. Potency is read from the fitted curve at half-maximal effect.

SMILES	MCF10A rerep	KB-3-1 cytotox	Gal4-VP16 FLuc	KB-V1 cytotox	RORgamma inh	SW480 rerep
Cn1c(N/N=C/c2ccccc2)nc2sc3c(c2c1=O)CCC3	?	i	7.1µM*	i	1.6µM*	-12%
O=C(NCc1cccnc1)c1cccn1-c1ncc(C(F)(F)F)cc1Cl	2%	i	-1%	?	2%	3%
O=C(Cc1ccc(Cl)cc1)Nc1ncc([N+](=O)[O-])s1	?	i	?	?	?	-4%
Cc1ccc(NC(=S)NCCc2ccc(S(N)(=O)=O)cc2)c(C)c1	-8%	i	.	i	.	-1%
COc1ccc(CC2=CC(=O)c3ccccc3C2=O)cc1	?	i	10µM*	i	7.1µM*	0%
COc1ncc2ncc(=O)n(C[C@H]3CCCO3)c2n1	.	.	0%	.	-18%	.
Cc1nc(-n2nc(C)c(CCC(C)C)c2C)sc1C(=O)Nc1ccc(Br)cc1	.	i	.	i	.	.
Cc1ccc(S(=O)(=O)N2CCC(c3ccncc3)CC2)c(C)c1	.	21µM*	.	i	.	.
CC1(C)CC(=O)C=C(c2ccc(COC(=O)Cc3ccccc3)cc2)C1=O	.	i	.	i	.	.
CCOC(=O)c1c(-c2ccc(C)o2)csc1NC(=S)NC(=O)c1cccs1	24%	?	2.5µM*	i	1.4µM*	-22%
Cc1[nH]c2ccccc2c1/C=N/Nc1nc(Nc2ccc(F)cc2)nc(N2CCOCC2)n1	5%	i	5.6µM*	i	2.5µM*	1%
CCOc1ccc(CCNC(=O)COC(=O)CSc2ccccc2C)cc1OCC	-3%	.	4%	.	-14%	5%
O=C(/C(=C/c1ccc(Cl)cc1)c1nc2ccccc2[nH]1)c1ccccc1	6.5µM*	5.2µM*	10µM*	?	4.5µM*	5.2µM*
CC(=NNC(=S)N1CCN(c2ccccn2)CC1)c1ccccn1	0%	i	.	7.3µM*	.	?
COCCCNc1nc(=S)[nH]c2cc(OC)c(OC)cc12	-4%	i	3%	i	?	-7%
CCCCCCCCCCOc1cc(OCCCCCCCCCC)cc(N(CC(=O)O)CC(=O)O)c1	.	.	5%	.	-15%	.
COc1ccc(OC)c(C2CC(=O)N3CN(c4ccccc4)CSC3=C2C#N)c1 (stereo not drawn)	8%	i	13%	i	11µM*	-17%
CCOc1ccc(NC(=O)CSc2ccc(-c3ccccn3)nn2)cc1	-4%	i	-11%	2.9µM*	-22%	-4%
COc1ccc(CCN(Cc2nc3ccccc3c(=O)[nH]2)C(=O)c2ccco2)cc1	10%	i	?	21µM*	13µM*	17%
COc1ccc(CCNc2nc(=S)[nH]c3cc(OC)c(OC)cc23)cc1OC	2%	i	?	i	10µM*	-2%
COCCNC(=O)c1ccc(-c2nc(CS(=O)(=O)c3ccccc3)c(C)o2)cc1	.	i	.	i	.	.
C=C/C1=C/Cc2ccccc2[C@H](C[N+](=O)[O-])C(C(C)=O)(C(=O)OC)C1 (stereo partly drawn)	.	.	2%	.	-2%	.
Cc1cc(-c2ccccc2)c2ccc(NC(=O)C(C)(C)C)nc2n1	0%	i	?	i	11µM*	9%
CCN1C(=O)C(Cc2nc3ccccc3c(=O)n2C)c2cc(C)ccc21 (stereo not drawn)	.	i	.	i	.	.
Cc1ccc2c(c1)N(C(=O)N1CCC(C(=O)NCc3cccc(Br)c3)CC1)CCO2	.	?	.	i	.	.
SMILES	MCF10A rerep	KB-3-1 cytotox	Gal4-VP16 FLuc	KB-V1 cytotox	RORgamma inh	SW480 rerep
CC(C)(C)C1=CC(O)(c2ccccc2)C=C(C(C)(C)C)C1=O	5.2µM*	i	?	i	10%	-1%
Cc1ccc(N(CC(=O)NCc2ccc(F)cc2)C(=O)c2ccco2)cc1C	-5%	i	2%	?	21%	1%
O=c1oc2cc(OCc3c(F)cccc3Cl)ccc2cc1-c1ccccn1	?	i	-7%	i	-1%	8%[9.22 µM]
CCOc1cc(/C=N\Nc2ccc([N+](=O)[O-])cc2)ccc1OCC(=O)Nc1ccc(C)c(C)c1	16µM*	i	-1%	i	10%	?
O=C(OCC(=O)N1CCc2ccccc21)c1c2c(nc3ccccc13)CCCC2	?	?	3%	9.2µM*	-24%	10%
COc1ccc(-n2c(-c3ccc(Br)cc3)c[n+]3c2CCCCC3)cc1	20%	3.7µM*	?	i	?	1%
CN1CCN(S(=O)(=O)c2ccc(NC(=O)c3ccc(Br)o3)cc2)CC1	17%	i	14%	9.2µM*	-20%	-5%
Cc1sc(NC(=O)c2ccco2)c(C(c2cccnc2)N2CCCC2)c1C (stereo not drawn)	21µM*	i	5%	i	-14%	?
CC1=NN(C(=O)Cn2nc([N+](=O)[O-])c(Br)c2C)C(O)(C(F)(F)F)C1 (stereo not drawn)	5%	i	?	i	10µM*	2%
C[C@@H]1CN([C@@H](C)CO)S(=O)(=O)c2ccc(Br)cc2O[C@@H]1CN(C)C(=O)C1CC1	.	i	.	i	.	.
Cc1cccc(C(=O)O/N=C/c2c(N3CCOCC3)n(C)c3ccccc23)c1	.	.	3.5µM*	.	1.6µM*	.
CCCCn1nc(C(=O)NC2=NCCS2)c2ccccc2c1=O	18%	i	?	i	0%	3%[9.22 µM]
Cc1cc(N2CCOCC2)c(F)cc1C(=O)c1ccccc1	4%	i	2%	18µM*	9%	-7%
CC(C)C(=O)OCc1cc(=O)n2nc(C3CC3)sc2n1	.	i	.	i	.	.
O=C(Nc1cccc(Cl)c1)N1CCSc2cc(Cl)ccc21	3%	i	-2%	18µM*	?	1%
CCOC(=O)c1c(C)c(C(=O)Nc2cc(F)ccc2F)c(C)n1C	10µM*	10µM*	-3%	2.6µM*	42%	23µM*
O=C1CCNc2cc3ccccc3cc21	-2%	23µM*	?	?	-39%	?
CC(=O)c1ccc(NC(=S)NC(C)CCc2ccccc2)cc1 (stereo not drawn)	7%	i	20µM*	i	7.9µM*	i[1.84 µM]
COCc1nc(-c2ccc(-c3ccccc3)nc2OC)no1	4%	i	3%	?	-3%	-2%
